TEAD-YAP inh = TEAD-YAP interaction inhibition; HEK-TIYL cells, TEAD-Gal4/YAP UAS-luciferase luminescence; inhibition, % at 9.12 µM; actives 1.4% (n = 640,000); AID 1259422; in the data active = inhibition above about 32%;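 note: 0% = median of test compound wells and 100% = reference inhibitor wells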
FBW7 activator = activators of human E3 ligase FBW7; AlphaScreen FBW7–phospho-cyclin E peptide binding, activator screen; normalized activity (activation), % at 26.1 µM; actives 0.13% (n = 650,000); AID 1259310; in the data active = normalized activity above about 1.9%;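 note: purified mutant Fbw7 with reduced substrate affinity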
MITF primary = human MITF inhibition, primary screen; O75030; inhibition, % at 2.6 µM; AID 1259374; AlphaScreen MITF homodimerization, bead proximity signal; actives 0.91% (n = 650,000); in the data active = inhibition above about 50%;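 note: 0% = vehicle wells with protein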
GPR151 ag = activates the human receptor GPR151; Q8TDV0; PathHunter beta-arrestin GPR151 cells, luminescence; activation, % at 11.2 µM; actives 1% (n = 650,000); in the data active = activation above about 4.9%;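 note: 0% = median of compound wells and 100% = cells with positive control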
Target sequence (Q8TDV0 whole entry, looked up): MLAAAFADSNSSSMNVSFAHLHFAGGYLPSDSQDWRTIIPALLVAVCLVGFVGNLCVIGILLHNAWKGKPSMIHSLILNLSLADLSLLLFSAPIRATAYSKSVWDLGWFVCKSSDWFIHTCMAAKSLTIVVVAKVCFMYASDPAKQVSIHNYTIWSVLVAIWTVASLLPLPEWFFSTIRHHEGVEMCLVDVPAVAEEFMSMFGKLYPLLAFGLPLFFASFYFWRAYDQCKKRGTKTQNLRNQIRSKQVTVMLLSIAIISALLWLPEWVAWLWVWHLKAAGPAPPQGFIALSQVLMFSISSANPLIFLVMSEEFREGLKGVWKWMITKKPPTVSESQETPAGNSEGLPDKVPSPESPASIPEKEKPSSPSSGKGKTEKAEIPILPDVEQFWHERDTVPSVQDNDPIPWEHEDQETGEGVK
The depositor's hits bear a star; ! = a repeat was not active. Only some compounds are listed: those with a hit (about 3.5% of all), similar ones and a draw of the others.

Results for O=C(Nc1cccc(Cl)c1N1CCN(CCc2ccccc2)CC1)c1ccc(Br)o1 ?
TEAD-YAP inh: -4; FBW7 activator: 0; MITF primary: 0; GPR151 ag: 23*

Results for CN1CCN(Cc2c(O)ccc3c(=O)c(Oc4ccc(C(C)(C)C)cc4)c(C(F)(F)F)oc23)CC1 ?
TEAD-YAP inh: 34*; FBW7 activator: 1; MITF primary: 3; GPR151 ag: -1

What do the screens show for `CCC(C)(C)c1ccc(OCCOCC[n+]2ccccc2)c(C(C)(C)CC)c1`?
TEAD-YAP inh: 77*; FBW7 activator: 0; MITF primary: 2; GPR151 ag: 3

Results for O=S(=O)(Nc1cccc(-c2ccc3nncn3n2)c1)c1cccc(C(F)(F)F)c1 ?
TEAD-YAP inh: -8; FBW7 activator: 0; MITF primary: 16; GPR151 ag: -1

What do the screens show for `O=C(CCC1CCCC1)NCc1nc(-c2ccccc2)no1`?
TEAD-YAP inh: -8; FBW7 activator: 0; MITF primary: 2; GPR151 ag: -1

Results for CCOC(=O)c1c(NC(=O)/C=C/C(=O)O)sc2c1CCCCC2 ?
TEAD-YAP inh: 21; FBW7 activator: 0; MITF primary: -4; GPR151 ag: 2

How did CCOc1ccc(NC(=O)CN2C(=O)/C(=C3\SC(N4CCOCC4)=NC3=O)c3ccccc32)cc1 do in these assays?
TEAD-YAP inh: 0; FBW7 activator: 8.4*; MITF primary: 19; GPR151 ag: -1

How did CCN1CCN(S(=O)(=O)c2cc(C(=O)Nc3ccc(Oc4ccccc4)cc3)ccc2F)CC1 do in these assays?
TEAD-YAP inh: 66*; FBW7 activator: 0; MITF primary: 1; GPR151 ag: 0

Results for COc1cccc(NC(=O)Cn2c(-c3ccncc3)nc3ccccc32)c1 ?
TEAD-YAP inh: 6; FBW7 activator: 0; MITF primary: -23; GPR151 ag: -1

Results for Cc1nc(SCC(=O)Nc2cc(C)on2)c2c(-c3cccs3)csc2n1 ?
TEAD-YAP inh: 1; FBW7 activator: 0; MITF primary: 6; GPR151 ag: 1

What do the screens show for `CCOC(=O)c1cc2cccc(NS(=O)(=O)c3ccc(OC)cc3)c2[nH]1`?
TEAD-YAP inh: 52*; FBW7 activator: 0; MITF primary: -4; GPR151 ag: 0

Results for O=C(N1CCOCC1)N1CCCC(c2ncncc2-c2ccncc2)C1 (stereo not drawn) ?
TEAD-YAP inh: 11; FBW7 activator: 2.2*; MITF primary: 16; GPR151 ag: 0

Results for O=C(Cc1ccccc1)OCc1ccc(-c2ccc(Br)cc2)o1 ?
TEAD-YAP inh: -17; FBW7 activator: 0; MITF primary: -11; GPR151 ag: -2

Results for N#Cc1cc(-c2ccnc(Nc3cccc(NC(=O)N4CCCC4)c3)n2)ccc1N1CCCC1 ?
TEAD-YAP inh: 45*; FBW7 activator: 0; MITF primary: 22; GPR151 ag: 0

What do the screens show for `CCOc1cc(/C=N/n2cnnc2)cc(I)c1O`?
TEAD-YAP inh: -2; FBW7 activator: 0; MITF primary: 65*; GPR151 ag: 1

How did CCN(CC)C(=O)CSc1nc(O)c(Cc2ccccc2F)c(=O)[nH]1 do in these assays?
TEAD-YAP inh: 5; FBW7 activator: 0; MITF primary: 2; GPR151 ag: 0

How did CC(=O)N[C@@H](Cc1cccc(C)c1)c1nc2ncc(-c3ccncc3)cc2[nH]1 do in these assays?
TEAD-YAP inh: 46*; FBW7 activator: 0; MITF primary: -4; GPR151 ag: -1

Results for c1cncc(CCNc2ccc3ncc(-c4cc5ccccc5s4)n3n2)c1 ?
TEAD-YAP inh: 73*; FBW7 activator: 0; MITF primary: 14; GPR151 ag: 0

What do the screens show for `CCCOCCOC(=O)c1[nH]c2c(c1C)C(=O)CC(c1cccs1)C2` (stereo not drawn)?
TEAD-YAP inh: 56*; FBW7 activator: 0; MITF primary: 17; GPR151 ag: 0

What do the screens show for `COC(=O)c1ccc(S(=O)(=O)N2CCCc3ccccc32)cc1`?
TEAD-YAP inh: 62*; FBW7 activator: 0; MITF primary: -12; GPR151 ag: 2

How did Cc1ncn(-c2ccc(Nc3nccc(-c4ccc(C#N)c(N5CCN(C)CC5)c4)n3)cc2)n1 do in these assays?
TEAD-YAP inh: 51*; FBW7 activator: 0; MITF primary: -2; GPR151 ag: -2

Results for CCOc1ccc(C(=O)Nc2ccc(S(=O)(=O)N3CCCCC3c3cccnc3)cc2)cc1 (stereo not drawn) ?
TEAD-YAP inh: 33*; FBW7 activator: 0; MITF primary: 2; GPR151 ag: 1

What do the screens show for `CCC(C)N1C(=O)S/C(=C/c2cc(C)n(-c3ccccn3)c2C)C1=O` (stereo not drawn)?
TEAD-YAP inh: 41*; FBW7 activator: 0; MITF primary: 7; GPR151 ag: 2

How did O=C(Cn1ncc2c(=O)oc3ccccc3c21)N1CCN(c2ccccc2)CC1 do in these assays?
TEAD-YAP inh: 2; FBW7 activator: 0; MITF primary: 7; GPR151 ag: 1

How did CCOC(=O)c1sc2nc(SCc3cc(C(C)=O)ccc3OC)n(Cc3ccc4c(c3)OCO4)c(=O)c2c1C do in these assays?
TEAD-YAP inh: -16; FBW7 activator: 0; MITF primary: -1; GPR151 ag: -1

How did O=[N+]([O-])/C(C(Cl)=C(Cl)Cl)=C(\N1CCOCC1)N1CCCOC1 do in these assays?
TEAD-YAP inh: 5; FBW7 activator: 0; MITF primary: -51; GPR151 ag: 0

What do the screens show for `O=C(N/N=C/c1cc(Cl)cc(Br)c1O)c1ccncc1`?
TEAD-YAP inh: 47*; FBW7 activator: 0; MITF primary: 98*; GPR151 ag: 0

What do the screens show for `CCOC(=O)C1=C(N)n2c(s/c(=C\c3ccc(O)cc3)c2=O)=C(C#N)C1c1ccc(O)cc1` (stereo not drawn)?
TEAD-YAP inh: 5; FBW7 activator: 0; MITF primary: 7; GPR151 ag: 1

How did CCS(=O)(=O)N1CCN(Cc2ccc(OC)c(OCc3ccccc3)c2)CC1 do in these assays?
TEAD-YAP inh: 5; FBW7 activator: 0; MITF primary: 37; GPR151 ag: 1

What do the screens show for `N/C(=N\O)c1ccc(Oc2ccc(Oc3ccc(/C(N)=N/O)cc3)cc2)cc1`?
TEAD-YAP inh: 84*; FBW7 activator: 2; MITF primary: 3; GPR151 ag: 0

How did COC(=O)c1cccc(-n2cc(Nc3nccc(-c4cncc(N5CCOCC5)c4)n3)cn2)c1 do in these assays?
TEAD-YAP inh: -1; FBW7 activator: 0; MITF primary: 9; GPR151 ag: -1

What do the screens show for `O=S(=O)(NCC1CCCN(Cc2ccccn2)C1)c1cccc2cccnc12` (stereo not drawn)?
TEAD-YAP inh: -1; FBW7 activator: 0; MITF primary: 3; GPR151 ag: -2

Results for Cc1cc([N+](=O)[O-])nn1CC(=O)Nn1c(C2CCCCC2)nc2ccccc2c1=O ?
TEAD-YAP inh: 6; FBW7 activator: 0; MITF primary: 3; GPR151 ag: 0

What do the screens show for `COC(=O)c1c(NC(=O)CSc2nnc3cc(C)c4ccccc4n23)sc2c1CCC(C)C2` (stereo not drawn)?
TEAD-YAP inh: -5; FBW7 activator: 0; MITF primary: 0; GPR151 ag: 0

What do the screens show for `O=C(Nc1ccc2oc(-c3ccccc3F)nc2c1)c1cc([N+](=O)[O-])ccc1Cl`?
TEAD-YAP inh: 32*; FBW7 activator: 0; MITF primary: 14; GPR151 ag: 0

How did CC(C)(C)c1ccc(-c2nc3cc(NC(=O)c4ccc(Br)o4)ccc3o2)cc1 do in these assays?
TEAD-YAP inh: 37*; FBW7 activator: 0; MITF primary: -10; GPR151 ag: 0

What do the screens show for `C=CCOc1ccc(C=C2C(=O)N(C)C(=S)N(C)C2=O)cc1I`?
TEAD-YAP inh: 15; FBW7 activator: 0; MITF primary: 13; GPR151 ag: -1

Screening results: PubChem, The Scripps Research Institute Molecular Screening Center
